From PubChem BioAssay (NCI) come the findings set out here.

Among the test systems are DU-145 prostate; K-562 leukemia; MALME-3M melanoma; MDA-MB-231 breast; RXF 393 renal; SF-268 CNS; SF-295 CNS; SF-539 CNS; UACC-257 melanoma; M14 melanoma.
Common to all, as to test: NCI-60 one-dose screen, 48 h (100 = growth as untreated, 0 = no growth, -100 = all killed)
Conditions in all cases: 10 µM unless noted

The structures appear in SMILES notation. The panel holds about 83,000 compounds, 20% with a hit somewhere; the sample as a whole holds those more often.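 Values shown are percent growth following 48 h exposure of cells in 96-well plates to a single concentration of compound; below 10 was considered active.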 A number with no mark means an inactive call. Calls of active or inactive are those of the source.

Consider `Cc1c(/C=C/[N+](=O)[O-])ccc2c1[nH]c1ccccc12`, for which the growth with DU-145 prostate is 99.3%; in the assay on K-562 leukemia, 91.6%; in the assay with MALME-3M melanoma it was 135%; in the assay on MDA-MB-231 breast it was 106%; in the assay on RXF 393 renal, 62.6%; with SF-268 CNS, 108%. The growth in the assay with SF-295 CNS was 103%; in the assay with SF-539 CNS it was 94.2%; in the assay with UACC-257 melanoma, 90%; in the assay with M14 melanoma, 37.7%.

Consider `Cc1cc(C)nc(SC2=C(Nc3cccc(Cl)c3C)C(=O)N(Cc3ccccc3)C2=O)n1`, for which the growth in the assay with DU-145 prostate is 70.7% [30 µM]; in the assay on K-562 leukemia it was 45.4% [30 µM]; in the assay on MALME-3M melanoma it was 58% [30 µM]; in the assay on MDA-MB-231 breast it was 51.6% [30 µM]; in the assay with RXF 393 renal, 43.3% [30 µM]; in the assay with SF-268 CNS it was 72% [30 µM]. Also, the growth in the assay on SF-295 CNS was -5.72% [30 µM] (active); with SF-539 CNS, 50.5% [30 µM]; with UACC-257 melanoma it was 72.3% [30 µM]; in the assay on M14 melanoma it was 63.1% [30 µM].

Regarding `N#CCCN=Nc1c(O)[nH]c2ccc([N+](=O)[O-])cc12`, the growth in the assay with DU-145 prostate was 111%; with K-562 leukemia, 105%; with MALME-3M melanoma it was 110%; in the assay with MDA-MB-231 breast, 90%; in the assay with RXF 393 renal, 106%; in the assay with SF-268 CNS it was 94.9%. For the same molecule, the growth in the assay on SF-295 CNS is 105%; with SF-539 CNS, 94.9%; in the assay on UACC-257 melanoma, 119%; in the assay with M14 melanoma, 101%.

For the molecule `C=CC(=O)Nc1cccc(-c2nc(SC)nc(NCc3ccccc3)c2C#N)c1`, the growth is 60.8% with DU-145 prostate; 60% in the assay with K-562 leukemia; 66.4% with MALME-3M melanoma; 62.4% with MDA-MB-231 breast; 21.9% in the assay with RXF 393 renal; 49% in the assay with SF-268 CNS. Also, the growth in the assay with SF-295 CNS was 67.8%; with SF-539 CNS, 67.7%; in the assay with UACC-257 melanoma it was 64.9%; in the assay on M14 melanoma, 71.3%.

Consider `O=C(/C=C/C=C/c1ccc2c(c1)OCO2)N/N=C\c1ccc(O)cc1O`, for which the growth with DU-145 prostate is 44%; in the assay on K-562 leukemia, 11.6%; in the assay with MALME-3M melanoma, 40.3%; in the assay with MDA-MB-231 breast, 34.4%; in the assay on RXF 393 renal it was 57.9%; with SF-268 CNS, 24.4%. For the same molecule, the growth is 13.8% in the assay on SF-295 CNS, 13.3% in the assay with SF-539 CNS, 28.5% in the assay with UACC-257 melanoma and 30.3% in the assay with M14 melanoma.

Consider `CC1=CC(=NN=c2cc(C)n([O-])c(C)c2)C=C(C)[N+]1=O`, for which the growth in the assay with DU-145 prostate is 107%; in the assay on K-562 leukemia, 85%; in the assay with MALME-3M melanoma, 106%; in the assay with MDA-MB-231 breast it was 97.7%; with RXF 393 renal it was 87.8%; with SF-268 CNS it was 106%. For the same molecule, the growth with SF-295 CNS is 112%; with SF-539 CNS, 105%; with UACC-257 melanoma, 77.4%; in the assay on M14 melanoma, 77.2%.

Turning to `O=C(Cc1ccccc1Nc1c(Cl)cccc1Cl)NN1C(=O)/C(=C/c2ccc(Br)cc2)SC1=S`, the growth in the assay on DU-145 prostate was 109%; in the assay on K-562 leukemia, 100%; in the assay with MALME-3M melanoma it was 100%; in the assay with MDA-MB-231 breast, 103%; in the assay on RXF 393 renal it was 111%; in the assay on SF-268 CNS, 96.8%. Also, the growth with SF-295 CNS was 101%; in the assay on SF-539 CNS it was 93.6%; with UACC-257 melanoma, 103%; in the assay with M14 melanoma, 103%.

With `O=c1cc(CSc2nnc(SCc3cc(=O)oc4c3ccc3ccccc34)o2)c2ccc3ccccc3c2o1`, the growth is 109% with DU-145 prostate; 97.7% in the assay with K-562 leukemia; 102% in the assay on MALME-3M melanoma; 95.8% in the assay with MDA-MB-231 breast; 119% with RXF 393 renal; 96.7% in the assay on SF-268 CNS. Moreover, the growth in the assay with SF-295 CNS was 96.1%; in the assay on SF-539 CNS, 101%; in the assay with UACC-257 melanoma it was 93.6%; with M14 melanoma it was 103%.

Take `Oc1cccc(-c2nc(N3CCOCC3)c3c4c(sc3n2)CCCC4)c1`: the growth in the assay with DU-145 prostate was 37.8%; in the assay on K-562 leukemia it was 69.1%; in the assay on MALME-3M melanoma, 49%; in the assay with MDA-MB-231 breast, 43.2%; in the assay on RXF 393 renal, 16.3%; in the assay on SF-268 CNS it was 36.8%. Moreover, the growth in the assay on SF-295 CNS is 75.6%; with SF-539 CNS it was 50.6%; in the assay with UACC-257 melanoma, 69.7%; in the assay on M14 melanoma it was 60.7%.

Take `Nc1n[nH]c2ccc([C@@H]3Nc4ccc5cn[nH]c5c4[C@H]4C5CCC(C5)[C@@H]34)cc12` (stereo not given in full): the growth in the assay on DU-145 prostate is 18.3%; with K-562 leukemia, 10.8%; in the assay with MALME-3M melanoma it was 51.7%; in the assay on MDA-MB-231 breast it was 50.8%; in the assay with RXF 393 renal, -1.15% (active); in the assay on SF-268 CNS, 42%. Also, the growth in the assay on SF-295 CNS is 13.2%; with SF-539 CNS, -19.6% (active); with UACC-257 melanoma, 72.6%; with M14 melanoma, 10.7%.

Take `O=C1Nc2ccc(Br)cc2C12Oc1ccccc1C1CC(c3ccc(F)cc3)=NN12` (stereo not given): the growth with DU-145 prostate was 100%; in the assay on K-562 leukemia it was 84.7%; in the assay with MALME-3M melanoma it was 103%; in the assay on MDA-MB-231 breast, 105%; with RXF 393 renal, 102%; in the assay with SF-268 CNS, 85.5%. The growth is 97.9% in the assay on SF-295 CNS, 91.9% in the assay with SF-539 CNS, 104% with UACC-257 melanoma and 103% in the assay with M14 melanoma.

`CC1=C/C(=C(\c2ccc(N(C)C)cc2)c2ccc([N+](C)(C)C)cc2)C=CC1=[N+](C)C`: the growth in the assay with DU-145 prostate was 51.5%; in the assay on K-562 leukemia, 37.5%; in the assay with MALME-3M melanoma, 120%; in the assay with MDA-MB-231 breast, 93.9%; in the assay on RXF 393 renal, 76.6%; with SF-268 CNS, 92%. In addition, the growth is 48.4% in the assay with SF-295 CNS, 78.6% in the assay on SF-539 CNS, 99.8% with UACC-257 melanoma and 77.5% in the assay on M14 melanoma.

`CC(C)n1c(/C=C/[C@@H](O)C[C@@H](O)CC(=O)O)c(-c2ccc(F)cc2)c2ccccc21`: the growth with DU-145 prostate was 97.9%; with K-562 leukemia it was 66.4%; in the assay with MALME-3M melanoma, 79.6%; in the assay with MDA-MB-231 breast, 15.7%; in the assay on RXF 393 renal, 50.9%; with SF-268 CNS it was 43.6%. In addition, the growth with SF-295 CNS was 16.8%; in the assay with SF-539 CNS, 83.5%; in the assay on UACC-257 melanoma, 79.4%; in the assay on M14 melanoma, 55.5%.
